The target of the first experiment is PPARGC1A. The experiment can be described thus: pooled miR-30 sensor sort-seq; sequence = guide strand. The conditions noted are these: shRNA.
The sequence TTGTCTAGAGTCTTGGAGCTCC had a sensor-assay potency score (higher = more potent) of 0.145.
Still for that read-out and setting: the same measure for TTTCTAGTTGTCTAGAGTCTTG: -1.22; for TTGCTGTTGACAAATACTCTTC: -0.955.
Same read-out and setting: to TTACATTTGAATATTCTTGATT belongs 0.253.
On the same count and under the same terms, the same measure for TTAGACTTGAAAAATTGCTTGC: 0.583.
TTGACAAATACTCTTCGCTTTA had a sensor-assay potency score (higher = more potent) of -1.03.
Same read-out and setting: the same measure for TAGGTAATGAAACCATAGCTGT: -0.856.

Another experiment concerns the target PPCS. Described as above. The conditions noted are these: shRNA.
Take TACAATAAACACAAAGGACTGT: the sensor-assay potency score (higher = more potent) was determined as 0.367.
The same measure, in the same setting: to TAAACACAAAGGACTGTCGTGA belongs 0.415; to TAAATTTCCAAAGCCTTCCGAG, -0.661.
Still for that read-out and setting: to TTCATTGTTATCTGCAGTGGGC belongs -0.306; to TTATCCACTATCTTCTCTTCTA, -0.111; to TCTGATAGCAATAACTTGGTTT, 0.221.
With TTCTCTTCTATCTCTACGCCTT, the sensor-assay potency score (higher = more potent) was -0.45.
Still for that read-out and setting: to TTTGGCACCATCTTCATTGTTA belongs 0.148; to TTGATGCTGATAAATTTCCAAA, -1.35.
Same read-out and setting: the same measure for TTGTAGTTTTCACCATCTCTAA: -1.34; for TTTTTTTGTAGTTTTCACCATC: -0.312.
Same read-out and setting: the same measure for TTCACCATCTCTAAGAGCCCTG: -0.3.

The target of another experiment is PPEF1. The experiment is described as above. The conditions noted are these: shRNA.
As for TTTTCCATAGTATCCACTCTTT, the sensor-assay potency score (higher = more potent) is -0.493.
The same measure, in the same setting: to TAGTAGTTTTCTCTTGTGCTGT belongs -0.247; to TATCGAGTCCACATAATCCCAT, -1.01.
With TTGTATGTGAGTGAAATTCGGC, the sensor-assay potency score (higher = more potent) is -0.494.
The same measure, in the same setting: the same measure for TTATGCAAAATTTCTTTCGTGA: 0.493; for TTGTTCATCAGCATATTCGATG: -0.664.
TAATGCTGAAACCAAATCCTAT had a sensor-assay potency score (higher = more potent) of -0.921.
As to TAATCTTACCAATAACAGCTTG, the sensor-assay potency score (higher = more potent) was -0.683.
On the same count and under the same terms, to TTTTATTGTGCTTCGAGTCAGT belongs 0.317; to TAGTTTTCCAACATGAAGGAAA, -0.591; to TTCATCAGCATATTCGATGGAC, -0.181.
On the same count and under the same terms, to TTTTCTGTGGTCTTGAAGTTGG belongs -0.736.

For another experiment, the target named is PPIA. The experiment is described as above. The conditions noted are these: shRNA.
ATAATCATAAACTTAACTCTGC had a sensor-assay potency score (higher = more potent) of 0.46.
Take TTTCACTTTGCCAAACACCACA: the sensor-assay potency score (higher = more potent) was -0.879.
The same measure, in the same setting: to TCATCTTCAAATTTCTCCCCAT belongs -0.0656.
Still for that read-out and setting: the same measure for TAAACTTAACTCTGCAATCCAG: -0.459; for TTCTGCTGTCTTTGGGACCTTG: -0.756; for TTAGGATGAAGTTCTCATCTTC: 0.589.
In turn, TACAGAAGGAATGATCTGGTGG gave a sensor-assay potency score (higher = more potent) of 0.317.
The same measure, in the same setting: the same measure for TTGCTGGTCTTGCCATTCCTGG: -1.6; for AAACTTAACTCTGCAATCCAGC: -0.893.

For the origin of these results see the OligoGym collection.
Further: reference of the scale not given here.
